The results in this text go back to PubChem BioAssay AID1835 (Johns Hopkins Ion Channel Center, 2009).

Each structure is given as a SMILES string. Out of some 2,400 compounds screened, about 750 (31%) were called active. The list shows a part of the results. Unmarked numbers belong to inactive results.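 Rule for the calls: active = median signal gain over dofetilide-blocked control wells reaching their mean plus 3 SD, so readout 1 at least 0; inactive = the rest.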

For the test, the target named is Voltage-gated inwardly rectifying potassium channel KCNH2 (Homo sapiens) (UniProt Q12809). The test is described as follows: modulators restoring hERG flux under dofetilide – cell-based, thallium flux, duplicate retest, dofetilide IC70, confirmation (AID 1835). To be noted: hERG cell line, FluxOR thallium flux, dofetilide-blocked; at 10 µM; active compounds read high. On the technique in general: Block of hERG is tested as a sign of cardiac risk.
Sequence of Voltage-gated inwardly rectifying potassium channel KCNH2 (Homo sapiens) (Q12809 whole entry, looked up): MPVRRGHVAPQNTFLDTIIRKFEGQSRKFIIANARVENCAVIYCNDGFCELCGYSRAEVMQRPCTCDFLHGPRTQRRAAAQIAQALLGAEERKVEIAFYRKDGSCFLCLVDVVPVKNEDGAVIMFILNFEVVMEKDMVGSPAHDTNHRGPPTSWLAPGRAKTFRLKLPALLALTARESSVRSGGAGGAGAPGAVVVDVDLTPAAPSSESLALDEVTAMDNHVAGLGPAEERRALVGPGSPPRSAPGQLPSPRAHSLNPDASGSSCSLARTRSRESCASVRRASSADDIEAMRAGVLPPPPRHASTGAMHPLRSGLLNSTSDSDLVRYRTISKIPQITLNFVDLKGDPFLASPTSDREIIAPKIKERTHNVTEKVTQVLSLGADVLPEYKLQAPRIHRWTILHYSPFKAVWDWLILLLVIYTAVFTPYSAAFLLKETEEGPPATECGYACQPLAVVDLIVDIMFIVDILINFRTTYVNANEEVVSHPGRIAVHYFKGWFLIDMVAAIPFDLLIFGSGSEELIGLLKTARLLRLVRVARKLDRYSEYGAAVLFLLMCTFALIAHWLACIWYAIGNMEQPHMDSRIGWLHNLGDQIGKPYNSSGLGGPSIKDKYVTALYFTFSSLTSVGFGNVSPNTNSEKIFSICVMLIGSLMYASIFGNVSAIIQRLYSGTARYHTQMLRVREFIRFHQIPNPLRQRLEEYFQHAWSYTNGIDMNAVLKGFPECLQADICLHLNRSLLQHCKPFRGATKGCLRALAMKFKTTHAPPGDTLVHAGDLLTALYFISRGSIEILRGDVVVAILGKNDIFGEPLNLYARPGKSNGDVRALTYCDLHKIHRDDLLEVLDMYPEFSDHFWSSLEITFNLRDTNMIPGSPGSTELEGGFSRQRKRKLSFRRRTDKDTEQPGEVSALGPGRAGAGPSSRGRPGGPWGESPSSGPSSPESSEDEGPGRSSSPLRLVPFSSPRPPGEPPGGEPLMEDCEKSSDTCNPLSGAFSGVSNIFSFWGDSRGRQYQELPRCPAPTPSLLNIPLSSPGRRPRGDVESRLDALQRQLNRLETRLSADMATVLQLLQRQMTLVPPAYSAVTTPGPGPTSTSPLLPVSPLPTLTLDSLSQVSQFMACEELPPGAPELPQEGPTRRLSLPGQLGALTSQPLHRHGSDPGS
As for `Cc1c(Cl)c([N+](=O)[O-])nn1CC(=O)NCC(C)C`, the activity increase over dofetilide control, less the hit threshold was -20%.
As for `O=C(N1CCOCC1)N1CCC(c2nc(-c3ccc(S(=O)(=O)N4CCOCC4)cc3)no2)CC1`, the activity increase over dofetilide control, less the hit threshold was -12%.
On to `O=C(O)c1cc(-c2cccc([N+](=O)[O-])c2)n[nH]1`, for which the activity increase over dofetilide control, less the hit threshold is -14%.
Under `COc1cccc(C=NCC(C)N=Cc2cccc(OC)c2O)c1O` (stereo unspecified) stands 7% (active); under `O=C(COC(=O)c1cc(NS(=O)(=O)c2cccs2)ccc1O)Nc1cc(Cl)ccc1Cl`, -4%; under `COc1ccc(OCC(=O)NNC(=O)C(=O)Nc2ccc(C)cc2)cc1`, -11%.
For the molecule `S=c1nc(-c2ccc(Br)cc2)[nH]c2ccccc12`, the activity increase over dofetilide control, less the hit threshold is 50% (active).
Under `CCNC(=S)Nc1scc(-c2ccccc2)c1C(=O)OCC` stands 5% (active); under `COc1ccc2nc(-n3c(O)c(C4=c5ccccc5=NC4=O)[nH]c3=S)sc2c1`, -14%; under `CC(=O)Cn1c(=O)c2c(nc3n2CCCN3Cc2ccccc2)n(C)c1=O`, -13%.
Under `COc1ccc(S(=O)(=O)N2CCCC(C(=O)Nc3ccc(OC)c(OC)c3)C2)cc1` (stereo unspecified) stands -22%; under `Cc1ccc(C)c(/C=C/C(=O)c2ccccc(=O)c2O)c1`, -3%; under `O=C(Nc1cccc2[nH]ncc12)c1ccc(F)cc1`, -7%.
Under `Cc1ccc(-c2onc3ccc(Cl)cc23)cc1` stands 0%; under `O=C(O)c1ccc(S(=O)(=O)/N=C2\C=C(Nc3ccccc3F)C(=O)c3ccccc32)cc1`, 4% (active).
With `CCOC(=O)c1c(C)oc2cc(Br)c(OC)cc12`, the activity increase over dofetilide control, less the hit threshold is -2%.
Under `C=CCn1c(N2CCCCCC2)nc2c1c(=O)n(C)c(=O)n2C` stands -7%.
Under `COc1nccnc1NS(=O)(=O)c1ccc(NC(=S)NC(=O)c2ccccc2F)cc1` stands -17%; under `Nc1ncnc(NC2CCS(=O)(=O)C2)c1[N+](=O)[O-]` (stereo unspecified), -12%; under `O=C1C(c2ccccc2)C(c2ccccc2)NC(c2ccccc2)C1c1ccccc1` (stereo unspecified), -17%.
Under `Cc1ccc(C(=O)NC(=S)N(C)Cc2ccccc2)cc1` stands -3%; under `COC(=O)c1ccc(NC(=S)NC(=O)c2cc(-c3ccccc3)nc3ccccc23)cc1`, 11% (active).
`N=C1C(=O)OCC1c1cc(Cl)ccc1NC(=O)Nc1ccccc1` (stereo unspecified): the activity increase over dofetilide control, less the hit threshold was -9%.
Under `C=CCN(CC=C)C(=S)NC(=O)Cc1cccc2ccccc12` stands 17% (active).
Under `COc1cc2c(cc1OC)C(C)N(C(=S)NC(=O)c1ccccc1)CC2` (stereo unspecified) stands -18%; under `O=C(COc1ccccc1)NC(=S)N1CCc2ccccc21`, 3% (active).
Under `O=c1[nH]c(C(Cl)(Cl)Cl)nc2ccc3ccccc3c12` stands 4% (active).
Take `O=C(COc1cccc(-n2cnnn2)c1)Nc1ccc([N+](=O)[O-])cc1`: the activity increase over dofetilide control, less the hit threshold was -1%.
With `COC(=O)c1sccc1NC(=O)CSc1ccccc1NS(=O)(=O)c1cc(Cl)ccc1Cl`, the activity increase over dofetilide control, less the hit threshold is -3%.
Under `CCc1ccc(NC(=O)C(=O)NNC(=O)c2cccs2)cc1` stands 61% (active); under `Cc1cccc(N(C(=O)c2csnn2)C(C(=O)NCc2ccccc2)c2ccncc2)c1` (stereo unspecified), -11%.
Under `COc1ccc(-c2ccc3c(N)c(C(=O)c4ccc(OC)c(OC)c4)sc3n2)cc1` stands -9%; under `Cn1cc([N+](=O)[O-])c(C(=O)N/N=C\c2c[nH]c3ccccc23)n1`, -7%.
Under `N=C1SCC(=O)N1c1ncc(Cc2ccccc2Cl)s1` stands -9%.
In the case of `Cc1nc2scc(C)n2c(=O)c1S(=O)(=O)Nc1ccc(N2CCOCC2)cc1`, the activity increase over dofetilide control, less the hit threshold is -7%.
Turning to `COc1cccc(C(=O)NNC(=O)C(=O)Nc2ccc(OC)cc2OC)c1`, the activity increase over dofetilide control, less the hit threshold was 19% (active).
Take `COc1ccc(OC)c(NC(=O)C(=O)NNC(=O)c2cccs2)c1`: the activity increase over dofetilide control, less the hit threshold was 8% (active).
Under `CCn1c(=O)c(-[n+]2ccccc2)c(O)c2ccccc21` stands -15%; under `CCOC(=O)N1CCN(C(=O)c2ccc(C)c(S(=O)(=O)Nc3ccccc3)c2)CC1`, -1%.
Under `Oc1c(Br)cc(Br)cc1C=Nc1ccc2[nH]ncc2c1` stands -2%; under `Cc1cc2[nH]c(=O)c(=O)[nH]c2cc1S(=O)(=O)N1CCN(c2cccc(C)c2C)CC1`, -5%; under `Cn1nc(C(F)(F)F)c(-c2ccc(Br)cc2)c1NC(=O)c1cccnc1`, 6% (active).
Under `O=C(NC(=S)Nc1ccccc1)c1cc(-c2ccccc2)nc2ccccc12` stands 8% (active).
Consider `O=C(COc1nsnc1N1CCOCC1)Nc1ccc(Cl)cc1`, for which the activity increase over dofetilide control, less the hit threshold is -21%.
Under `COc1ccc(OCC(=O)Nc2c3c(nn2-c2ccc(OC)cc2)CS(=O)(=O)C3)cc1` stands -18%; under `O=C(Nc1ncc(Cc2ccc(C(F)(F)F)cc2)s1)c1ccc(-c2cccc([N+](=O)[O-])c2)o1`, -14%.
Under `CCCN(C(=O)c1ccco1)c1nnc(-c2ccncc2)s1` stands 5% (active); under `Cc1cc(C)n(-c2nc(NCCCN(C)C)c3c4c(sc3n2)CCCC4)n1`, -10%; under `CCOC(=O)c1sc(NC(=S)NC(=O)c2ccccc2)nc1C`, 36% (active).
Under `COC(=O)c1ccccc1NC(=O)C1CCCN(S(C)(=O)=O)C1` (stereo unspecified) stands -17%; under `COc1ccc(N2CCN(C(=O)c3ccc(-c4ccccc4)cc3)CC2)cc1`, -18%.
